# Test results published in PMC5540273 (PLoS ONE, 2017).
# What was measured:
# Conditions in all cases: concentration: 1 μM, replicates: in singlicate; n = 1
# CDK8 = system: CDK8
# CDK9 = system: CDK9
# CDKL1 = system: CDKL1
# CDKL2 = system: CDKL2
# CDKL3 = system: CDKL3
# CDKL5 = system: CDKL5
# CHEK1 = system: CHEK1
# CHEK2 = system: CHEK2
# CIT = system: CIT
# CLK1 = system: CLK1
# CLK2 = system: CLK2
# CLK3 = system: CLK3
# CLK4 = system: CLK4
# CSF1R-autoinhibited = system: CSF1R-autoinhibited
# CSF1R = system: CSF1R
# CSK = system: CSK
# CSNK1A1L = system: CSNK1A1L
# CSNK1A1 = system: CSNK1A1
# CSNK1D = system: CSNK1D
# CSNK1E = system: CSNK1E
# 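Also: KINOMEscan kinase panel screen.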
smiles,measurement,setting,value
COc1cccc(C2=C(Nc3ccc(Cl)c(C(=O)O)c3)C(=O)NC2=O)c1 [SB-390769],%Inh,CDK8,0%
same,%Inh,CDK9,0%
same,%Inh,CDKL1,47%
same,%Inh,CDKL2,25%
same,%Inh,CDKL3,100%
same,%Inh,CDKL5,6%
same,%Inh,CHEK1,0%
same,%Inh,CHEK2,0%
same,%Inh,CIT,40%
same,%Inh,CLK1,12%
same,%Inh,CLK2,6%
same,%Inh,CLK3,0%
same,%Inh,CLK4,17%
same,%Inh,CSF1R-autoinhibited,13%
same,%Inh,CSF1R,0%
same,%Inh,CSK,0%
same,%Inh,CSNK1A1L,5%
same,%Inh,CSNK1A1,0%
same,%Inh,CSNK1D,8%
same,%Inh,CSNK1E,13%
C[C@@H]1CC[C@@H](C(=O)Nc2ccccc2)CN1c1cc(-c2ccc3c(N)n[nH]c3c2)nc(N)n1 [GSK2286062],%Inh,CDK8,19%
same,%Inh,CDK9,4%
same,%Inh,CDKL1,0%
same,%Inh,CDKL2,7%
same,%Inh,CDKL3,0%
same,%Inh,CDKL5,0%
same,%Inh,CHEK1,0%
same,%Inh,CHEK2,26%
same,%Inh,CIT,8%
same,%Inh,CLK1,14%
same,%Inh,CLK2,13%
same,%Inh,CLK3,0%
same,%Inh,CLK4,16%
same,%Inh,CSF1R-autoinhibited,10%
same,%Inh,CSF1R,0%
same,%Inh,CSK,0%
same,%Inh,CSNK1A1L,6%
same,%Inh,CSNK1A1,0%
same,%Inh,CSNK1D,20%
same,%Inh,CSNK1E,0%
c1ccc(-c2n[nH]cc2Nc2ccnc3ccccc23)nc1 [GW694077],%Inh,CDK8,30%
same,%Inh,CDK9,0%
same,%Inh,CDKL1,3%
same,%Inh,CDKL2,31%
same,%Inh,CDKL3,0%
same,%Inh,CDKL5,0%
same,%Inh,CHEK1,0%
same,%Inh,CHEK2,18%
same,%Inh,CIT,61%
same,%Inh,CLK1,98.2%
same,%Inh,CLK2,94.3%
same,%Inh,CLK3,25%
same,%Inh,CLK4,96.5%
same,%Inh,CSF1R-autoinhibited,29%
same,%Inh,CSF1R,7%
same,%Inh,CSK,0%
same,%Inh,CSNK1A1L,20%
same,%Inh,CSNK1A1,40%
same,%Inh,CSNK1D,55%
same,%Inh,CSNK1E,63%
COc1cc(Nc2nccc(N3CCC(NC(=O)c4cc5ccccc5s4)C3)n2)cc(OC)c1OC (stereo not shown) [GSK1379760],%Inh,CDK8,38%
same,%Inh,CDK9,5%
same,%Inh,CDKL1,11%
same,%Inh,CDKL2,43%
same,%Inh,CDKL3,13%
same,%Inh,CDKL5,1%
same,%Inh,CHEK1,0%
same,%Inh,CHEK2,16%
same,%Inh,CIT,0%
same,%Inh,CLK1,4%
same,%Inh,CLK2,0%
same,%Inh,CLK3,0%
same,%Inh,CLK4,13%
same,%Inh,CSF1R-autoinhibited,23%
same,%Inh,CSF1R,18%
same,%Inh,CSK,0%
same,%Inh,CSNK1A1L,0%
same,%Inh,CSNK1A1,41%
same,%Inh,CSNK1D,10%
same,%Inh,CSNK1E,0%
Nc1ncc(-c2ccc3nccc(-c4ccncc4)c3c2)cc1S(=O)(=O)N1CCOCC1 [GSK1627798],%Inh,CDK8,4%
same,%Inh,CDK9,0%
same,%Inh,CDKL1,0%
same,%Inh,CDKL2,4%
same,%Inh,CDKL3,0%
same,%Inh,CDKL5,0%
same,%Inh,CHEK1,0%
same,%Inh,CHEK2,0%
same,%Inh,CIT,7%
same,%Inh,CLK1,63%
same,%Inh,CLK2,72%
same,%Inh,CLK3,55%
same,%Inh,CLK4,54%
same,%Inh,CSF1R-autoinhibited,0%
same,%Inh,CSF1R,3%
same,%Inh,CSK,0%
same,%Inh,CSNK1A1L,7%
same,%Inh,CSNK1A1,3%
same,%Inh,CSNK1D,37%
same,%Inh,CSNK1E,42%
COCCOCCOc1cc2ncc3c4ccc(C#N)cc4[nH]c3c2cc1OC,%Inh,CDK8,1%
same,%Inh,CDK9,0%
same,%Inh,CDKL1,56%
same,%Inh,CDKL2,7%
same,%Inh,CDKL3,0%
same,%Inh,CDKL5,0%
same,%Inh,CHEK1,55%
same,%Inh,CHEK2,57%
same,%Inh,CIT,98.2%
same,%Inh,CLK1,84%
same,%Inh,CLK2,67%
same,%Inh,CLK3,14%
same,%Inh,CLK4,76%
same,%Inh,CSF1R-autoinhibited,97.4%
same,%Inh,CSF1R,50%
same,%Inh,CSK,10%
same,%Inh,CSNK1A1L,8%
same,%Inh,CSNK1A1,5%
same,%Inh,CSNK1D,0%
same,%Inh,CSNK1E,2%
O=C(Nc1n[nH]c2nc(-c3ccc(O)cc3)ccc12)C1CC1 [SB-710363],%Inh,CDK8,0%
same,%Inh,CDK9,36%
same,%Inh,CDKL1,39%
same,%Inh,CDKL2,96.6%
same,%Inh,CDKL3,44%
same,%Inh,CDKL5,41%
same,%Inh,CHEK1,0%
same,%Inh,CHEK2,4%
same,%Inh,CIT,29%
same,%Inh,CLK1,15%
same,%Inh,CLK2,21%
same,%Inh,CLK3,10%
same,%Inh,CLK4,15%
same,%Inh,CSF1R-autoinhibited,0%
same,%Inh,CSF1R,0%
same,%Inh,CSK,0%
same,%Inh,CSNK1A1L,10%
same,%Inh,CSNK1A1,0%
same,%Inh,CSNK1D,0%
same,%Inh,CSNK1E,12%
Oc1cc(Nc2ccnc3cc(I)ccc23)ccc1F [GW552771],%Inh,CDK8,23%
same,%Inh,CDK9,0%
same,%Inh,CDKL1,0%
same,%Inh,CDKL2,30%
same,%Inh,CDKL3,0%
same,%Inh,CDKL5,0%
same,%Inh,CHEK1,2%
same,%Inh,CHEK2,4%
same,%Inh,CIT,30%
same,%Inh,CLK1,8%
same,%Inh,CLK2,51%
same,%Inh,CLK3,0%
same,%Inh,CLK4,9%
same,%Inh,CSF1R-autoinhibited,23%
same,%Inh,CSF1R,23%
same,%Inh,CSK,0%
same,%Inh,CSNK1A1L,16%
same,%Inh,CSNK1A1,0%
same,%Inh,CSNK1D,20%
same,%Inh,CSNK1E,16%
